Test results: PubChem BioAssay (NCI)
This is part of a sample that, as a whole, favours compounds with a hit. Of some 83,000 tested, about 20% had one in any assay.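 Note: values are percent growth. 100 is the growth of untreated cells, values between 100 and 0 indicate rising inhibition; between -100 and 0 indicates cell death.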 Values without a mark were called inactive. Activity calls are given as the source filed them. Rule for the calls: active = growth percent below 10; inactive = the rest.

tested on: OVCAR-8 ovarian; assay: NCI-60 one-dose screen, 48 h (100 = growth as untreated, 0 = no growth, -100 = all killed); conditions: 10 µM unless noted

| SMILES | growth |
| --- | --- |
| COc1ccc(O)c(-c2cc(-c3ccccc3)c(C#N)c(=O)[nH]2)c1 | 96.3% |
| CN(C)c1ccc(/C=C2\C=C(c3ccccc3)N(CCc3ccccc3)C2=O)cc1 | 11.7% |
| O=c1oc2ccc(Cl)cc2cc1-c1cs/c(=N/N=C\c2ccc(Cl)cc2)n1/N=C/c1ccc(Cl)cc1 | 96.5% |
| O=C1c2ccccc2C2(c3ccc(O)cc3)c3ccccc3Oc3cccc1c32 (centres undefined) | 66.8% |
| c1ccc([P+](CCCc2n(Cc3ccc4ccccc4c3)c3ccccc3[n+]2Cc2ccc3ccccc3c2)(c2ccccc2)c2ccccc2)cc1 | 70.2% |
| C/C(Cc1ccc(Cl)cc1)=C(/c1ccc(Cl)cc1)c1ccc(OCCN(C)C)cc1 | 69.2% |
| COc1cc2c(cc1OC)-c1ccc3cc4c(cc3c1N(CCCN1CCCCC1)C2)OCO4 | 32.6% |
| COc1ccc(C(=O)/C=C/c2cc3c(c(OC)c2)OCC(=O)N3)cc1 | 44.8% |
| Cn1nnnc1-c1ccc(N)cc1 | 107% |
| CCCCNCC(=O)Nc1ccc(C(=O)OCC)cc1 | 104% |
| CCCCCOC(=O)c1ccc(NC(=O)CNCC(C)C)cc1 | 96.1% |
| Cc1nc(Nc2cccc(NC(=O)Nc3ccc(Cl)cc3)c2)c2ccccc2n1 | 93.9% |
| C=C(Cl)COC(=O)C(C)(C)O | 98.7% |
| CCNCCNc1cc(-c2ccc(Cl)cc2)c(C#N)c2nc3ccccc3n12 | 10.7% |
| O=C1NCC(=O)N(Cc2ccco2)[C@H]1Cc1ccccc1 | 105% |
| Cc1ccc(NC(=O)C(Cl)Cl)cc1 | 99.5% |
| CCOc1cccnc1/C=N/NC(N)=S | 43.7% |
| O=C(c1ccccc1)c1ccc(Cl)c([N+](=O)[O-])c1 | 97.8% |
| CCN(CC)CC(=O)Nc1cccc(C(=O)OC(C)C)c1 | 108% |
| CCOC(=O)C(O)C(O)(c1ccccc1)c1ccccc1 (centres undefined) | 108% |

| SMILES | growth |
| --- | --- |
| C[C@@H]1C(=O)N(C[C@@H](Cc2ccccc2)NC(=O)OCc2ccccc2)[C@]1(Cc1ccccc1)C(=O)OCc1ccccc1 | 40.2% |
| CC1(C)N=C(N)N=C(N)N1c1cccc(CN)c1 | 93.3% |
| CC(c1ccc(-n2cccn2)cc1)c1cnc(N2CCc3ccc(C(N)=O)cc3C2)s1 (centres undefined) | 34.9% |
| COc1ccc(OC)c(Nc2nc3nonc3nc2Nc2cccc(Br)c2)c1 | 10.5% |
| N#Cc1c(N)nc2c(nnn2-c2cccc(Br)c2)c1N | 93.8% |
| [2H]c1nc(Nc2ncc(F)c(-c3cc(F)c4nc(C)n(C(C)C)c4c3)n2)c([2H])c([2H])c1CN1CCN(C([2H])([2H])C([2H])([2H])[2H])CC1 | 67.1% |
| Cc1c(C(=O)O)nnn1-c1nccs1 | 91.6% |
| CCNCCNc1cc(-c2ccc(C(=O)OC)cc2)c(C#N)c2nc3ccccc3n12 | 31.5% |
| CO[C@H]1/C=C/O[C@@]2(C)Oc3c(C)c(O)c4c(c3C2=O)C(=O)C(/C=N/N(c2ccccc2)c2ccccc2)=C(NC(=O)/C(C)=C\C=C\[C@H](C)[C@H](O)[C@@H](C)[C@@H](O)[C@@H](C)[C@H](OC(C)=O)[C@@H]1C)C4=O | 7.09% (active) |
| O[C@H]1CO[C@H]2[C@@H]1OC[C@@H]2Oc1ccc(Nc2nc(Nc3ccc(F)c(Cl)c3)ncc2F)cc1Cl | 111% |
| CCNCCNc1cc(-c2cccc(C(F)(F)F)c2)c(C#N)c2nc3ccccc3n12 | -39.7% (active) |
| CN(C)CCN1C(=O)c2cccc3c(-c4ccc(-c5nc6c7ccccc7c7ccccc7c6[nH]5)cc4)ccc(c23)C1=O | 52% |
| CCOC(=O)c1c(C)nc2c(c1N)/C(=C/c1ccc(OC)cc1)C(=O)N2Cc1ccc(F)cc1 | 8.74% (active) |
| CSc1ccc(Cl)c(C(=O)Nc2sccc2C(N)=O)c1 | 94.4% |
| CN1C[C@@H](c2ccc(Cl)cc2)[C@]2(NC(=S)N(c3ccc(F)c(Cl)c3)C2=O)[C@@]12C(=O)NC1C=CC(Cl)=C[C@H]12 (some centres undefined) | 60% |
| O=C(Nc1ccccc1)c1sc(-c2cccc(C(F)(F)F)c2)cc1O | 66% |
| NS(=O)(=O)c1cn(-c2ncnc3nc[nH]c23)ccc1=O | 107% |
| Nc1c(C(=O)c2ccccc2)nnc2ncnn12 | 107% |
| CCCCCCCSc1ccc(C(=O)O)cc1 | 95.7% |
